JMJD2A Tudor = inhibitors of human JMJD2A Tudor domain; Potency, µM (top dose mostly 114 µM), without a hit: at the top dose activity change, negative = inhibition, actives largely listed as inhibitors; O75164; AID 504339; 390,000 compounds, 4.4% hits; AlphaScreen JMJD2A-Tudor / H3K4me3 peptide binding; also: % is scaled to controls: 0 for no effect and ±100 for the full control effect; nearly all actives have a fitted effect of over 50% in size
BAZ2B block = inhibitors of human BAZ2B bromodomain | Potency, µM (highest dose often 114 µM), inactives show top-dose activity change, negative = inhibition, usual class: inhibitors | AlphaScreen BAZ2B-H3K14Ac peptide displacement | AID 504333 | 360,000 compounds, 4.4% hits | Q9UIF8; also: % is scaled to controls: 0 for no effect and ±100 for the full control effect; nearly all actives have a fitted effect of over 60% in size
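AlphaScreen luminescence quantifies BAZ2B engagement of H3K14Ac peptide; the protein and biotinylated peptide are both at 50 nM final, buffer PBS pH 7.4 with 0.01% Tween-20, all steps at room temperature.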
L3MBTL1 inh = inhibitors of human L3MBTL1; AID 485360; 230,000 compounds, 0.66% hits; AlphaScreen L3MBTL1–H3K9me1 peptide binding; Q9Y468; Potency, µM (highest dose often 57.1 µM), inactives show at the highest dose activity, negative = inhibition, actives largely listed as inhibitors; also: % is scaled to controls: 0 for no effect and ±100 for the full control effect; nearly all actives have a fitted effect of over 60% in size
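Read-out is AlphaScreen signal from streptavidin donor and nickel chelate acceptor beads (10 ug/mL final each) bridging L3MBTL1 (50 nM) and biotinylated K9-monomethylated H3(1-15) peptide (75 nM), after 30 min compound exposure at room temperature.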
G9a inh = blocks human histone lysine methyltransferase G9a. 350,000 compounds, 8.8% hits. AID 504332. G9a H3K9 monomethylation, AlphaScreen, 2 h. Potency, µM (series often up to 102 µM), inactives show at the highest dose activity, negative = inhibition, actives largely listed as inhibitors; also: % is scaled to controls: 0 for no effect and ±100 for the full control effect; nearly all actives have a fitted effect of over 75% in size
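G9a (20 nM) was preincubated 15 min with compound, then reacted 2 h at room temperature with 500 nM biotin-H3K9 peptide and 20 µM SAM. Monomethyl-H3K9 detected by AlphaScreen using anti-H3K9me1 antibody.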
HP1b chromo inh = blocks HP1-beta chromodomain binding to methylated histone tails; 390,000 compounds, 0.56% hits; AlphaScreen HP1-beta / biotin-H3K9me3 peptide binding; P83916; Potency, µM (doses to about 114 µM), for the others: at the top dose activity change, negative = inhibition, actives largely listed as inhibitors; also: nearly all actives have a fitted effect of over 70% in size
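HP1-beta protein (50 nM final) preincubated 30 min at room temperature with biotinylated H3(1-18)K9me3 peptide (50 nM) in PBS pH 7.4, 0.01% Tween-20, then compound added for 30 min. AlphaScreen streptavidin donor/nickel chelate acceptor beads (10 ug/mL final), 30 min dark, luminescence read.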
An asterisk follows results filed as active; u = inconclusive; x = no result given; [ ] = remark or other dose. A selection: hits, their analogues and other compounds. The true share with any hit is near 11%. Calls follow the shape of the dose curve; as a rule, active = well fitted inhibition curve with a large enough effect; inconclusive = small, poorly fitted or top-dose-only effect; inactive = no such curve, though single readings can be large or run the other way. Potency is read from the fitted curve at half-maximal effect.

SMILES	JMJD2A Tudor	BAZ2B block	L3MBTL1 inh	G9a inh	HP1b chromo inh
CN1CN(C)c2cccc3cccc1c23	-37.9%	u	-20.7%	1.41µM*	u
C/C(=N\NC(=O)c1cc(-c2ccco2)nc2ccccc12)c1cccnc1	-20.9%	-14.8%	-9.5%	39.8µM*	44.4%
CCOC(=O)c1c(NC(=O)c2cc3nc(-c4ccc(Br)cc4)cc(C(F)(F)F)n3n2)sc(C(C)=O)c1C	-17.3%	-5.6%	x	u	-2.2%
Cc1cc(Cl)ccc1OCC(=O)Nc1c(Cl)ccc2nsnc12	3.4%	-14.3%	x	-35.6%[59 µM]	21.2%
O=C(O)CCSCC(=O)c1ccc2c(c1)OCCO2	u	3.3%	3.1%	31.6µM*	73.2%
Cc1c(C(=O)NCC(c2ccco2)N(C)C)oc2c(Cl)cccc12 (centres undefined)	u	50.1µM*	-0.9%	50.1µM*	u
COc1ccccc1NC(=O)C(C)Sc1nnc2ccc3ccccc3n12 (centres undefined)	-8.9%	-2.6%	x	u	24.2%
C=CCOC(=O)Nc1c(C(=O)OC)[nH]c2ccccc12	7.1%	-26.3%	8.1%	50.1µM*	43.3%
Cc1ccc(/C=C2/NC(=O)N(Cc3ccccc3)C2=O)o1	u	-30.7%	-1.8%	u	-22.4%
COC(=O)C1=C(C)N(Cc2ccccc2)C(=NCCc2c[nH]c3ccccc23)N[C@H]1c1cccc(C(F)(F)F)c1	56.2µM*	u	-5.8%	12.5%[12.7 µM]	-23.7%
CSc1ccc(C(=S)N2CCCCCC2)cc1	-18.0%	-9.8%	-4.0%	31.6µM*	42.0%
O=C(CCc1nnc2ccc(NCc3ccco3)nn12)N1CCN(c2ccccc2F)CC1	u	70.8µM*	x	x	30.1%
COc1cccc(Nc2nc(-c3sc(NC(=O)CC(C)C)nc3C)cs2)c1	u	u	-3.9%	u	-4.2%
Cc1ccc(-c2c3c(=O)n(C)c(=O)n(C)c3cn2Cc2ccccc2)cc1	u	u	x	11.2µM*	8.4%
COc1ccc(OC)c(NC(=O)CN2CCCN(Cc3ccccc3Cl)S2(=O)=O)c1	-13.1%	u	x	-3.4%[59 µM]	52.2%
O=C(/C(C=Nc1ccc(F)cc1)=C(/O)c1ccco1)C(F)(F)F	u	u	-1.7%	39.8µM*	20.6%
COc1ccc(OC)c(NC2=C(c3ccccc3)C(=O)c3ccccc32)c1	12.6µM*	5.62µM*	x	11.2µM*	12.6µM*
CCNC(=S)Nc1cc2oc3ccccc3c2cc1OC	u	25.6%	x	25.1µM*	10.4%
CCOC(=O)c1c(NC(=O)c2ccccc2C)sc2c1CCCC2	84.7%	-0.6%	x	7.94µM*	65.9%
Cc1ccc(C(C)C)c(OCC(=O)Nc2ccc(N3CCOCC3)cc2N2CCOCC2)c1	-15.9%	0.1%	-10.2%	25.1µM*	18.5%
CCCCOc1ccc(C(=O)NCCc2csc3nc(-c4ccccc4F)nn23)cc1	-4.8%	-3.5%	x	5.1%[59 µM]	25.0%[57 µM]
COc1cc(OC)c(NC(=O)C2=C(C)C(=O)OC23CCN(C(C)=O)CC3)cc1Cl	-13.9%	3.2%	x	-2.0%[59 µM]	10.0%
CCOC(=O)c1sc(=S)n(-c2ccc(F)c(F)c2)c1N	u	4.4%	-4.6%	u	-38.9%
OC(COc1ccc2ccccc2c1Br)Cn1cnc(-c2ccccc2)c1 (centres undefined)	u	u	x	u	-16.9%
Nc1ccccc1Sc1c[nH]c2ccccc12	u	u	x	44.7µM*	-15.8%
SMILES	JMJD2A Tudor	BAZ2B block	L3MBTL1 inh	G9a inh	HP1b chromo inh
O=C(NC1CCCC1)c1ccc2c(c1)N(Cc1ccc(C(F)(F)F)cc1)C(=O)c1ccccc1S2	-8.3%	x	x	3.6%[59 µM]	26.9%
COc1cccc(C(=O)CN2CCN(S(=O)(=O)c3ccc(Br)cc3)CC2)c1	-24.5%	1.9%	8.8%	u	37.8%
Cc1ccc(-n2nc(CO)c(C(=O)NCCc3ccccc3)n2)cc1C	-21.7%	-4.0%	x	-0.8%[59 µM]	-12.6%
O=[N+]([O-])c1ccc(C(O)C[n+]2ccccc2)cc1 (centres undefined)	u	-30.2%	3.7%[2.29 µM]	9.6%[0.501 µM]	28.3%
O=C(NCCCl)C1Cc2c(ccc3ccccc23)O1 (centres undefined)	-6.0%	-27.8%	0.6%	39.8µM*	35.6%
CC(=O)N/C(=C\c1ccc2c(c1)OCO2)C(=O)NC(C(=O)O)c1ccccc1 (centres undefined)	-10.6%	-17.7%	x	89.1µM*	7.7%
Cc1cc(CNC(=O)CC2C(=O)NCCN2Cc2ccccc2C(F)(F)F)on1 (centres undefined)	-1.4%	-1.4%	-1.1%	50.1µM*	48.1%
COc1ccc(C(=O)Nc2ccc(S(=O)(=O)N3CCN(C)CC3)cc2)cc1[N+](=O)[O-]	-6.6%	-24.8%	-2.9%	0.7%[59 µM]	19.1%
N#Cc1cccc(-c2cc(NCc3ccccc3)ncn2)c1	x	x	x	-4.9%[0.501 µM]	x
O=C(CC(c1ccc(F)cc1)c1ccco1)Nc1nccs1 (centres undefined)	-33.7%	u	-23.4%	28.2µM*	-17.7%
CCCCOC(=O)Nc1ccc(C(C)C)cc1	107.9%	114.2%	30.2%	23.2%[59 µM]	151.2%
Cc1ccccc1-n1nc(CO)c(C(=O)NCc2cccs2)n1	-3.1%	-0.4%	x	-3.1%[59 µM]	18.6%
O=C(C1=C(O)/C(=C/c2ccc(O)cc2)CCC1)C(F)(F)F	-29.6%	-32.9%	-1.4%	10µM*	25.5%
CCOc1ccc(CNC(=O)c2c(C)nn(-c3ccc(F)cc3)c2-n2cccc2)cc1	2.8%	-0.5%	x	u	70.6%
CS(=O)(=O)N1N=C(c2ccco2)CC1c1ccccc1Cl (centres undefined)	-21.0%	-35.0%	-5.9%	-39.2%	26.6%
Cc1ccc(C)c(OCC(O)CN2CCN(CCN3C(=O)c4cccc5cccc(c45)C3=O)CC2)c1 (centres undefined)	u	50.1µM*	-9.2%	u	-37.8%
CN(C(=O)c1ccc(N2CCOCC2)c([N+](=O)[O-])c1)C1CCCCC1	-9.0%	-7.8%	-3.0%	19.2%	23.9%
CC(C)(C)NC(=O)N1CCC(C(=O)O)CC1	-3.2%	0.9%	x	-15.0%[59 µM]	38.6%
O=C(Cc1csc(N2CCOCC2)n1)N/N=C/c1ccc(O)c(O)c1O	10µM*	x	-15.8%	3.55µM*	15.8µM*
NC(=O)COc1cccc2cccnc12	5.2%	0.1%	x	44.7µM*	21.8%
CC1CCc2c(N3CCC(O)CC3)c(F)cc3c(=O)c(C(=O)O)cn1c23 (centres undefined)	u	-37.2%	4.7%	-42.4%[59 µM]	13.1%
Cn1c(SCc2nc3ccccc3[nH]2)nnc1-c1cnccn1	-20.7%	9.7%	2.0%	4.7%	15.4%

Assay outcomes (PubChem)
